The text below walks through data of paper PMC7862700, “An all-to-all approach to the identification of sequence-specific readers for epigenetic DNA modifications on cytosine”.

Common to all, as to assay: DAPPL (digital affinity profiling via proximity ligation, sequencing); 10 mM Tris-HCl pH 7.5, 50 mM NaCl, 1 mM DTT, 4% glycerol, room temperature, 30 min; GST-TFs on glutathione beads, 16-mer random dsDNA library, 0.1% formaldehyde crosslink after washing; high values mean tight binding
Settings in all cases: protein: recombinant; tags: N-terminal GST; dsDNA, one strand shown

One assay addresses T1, ERG (Homo sapiens, UniProt P11308 1-479).
T1 sequence: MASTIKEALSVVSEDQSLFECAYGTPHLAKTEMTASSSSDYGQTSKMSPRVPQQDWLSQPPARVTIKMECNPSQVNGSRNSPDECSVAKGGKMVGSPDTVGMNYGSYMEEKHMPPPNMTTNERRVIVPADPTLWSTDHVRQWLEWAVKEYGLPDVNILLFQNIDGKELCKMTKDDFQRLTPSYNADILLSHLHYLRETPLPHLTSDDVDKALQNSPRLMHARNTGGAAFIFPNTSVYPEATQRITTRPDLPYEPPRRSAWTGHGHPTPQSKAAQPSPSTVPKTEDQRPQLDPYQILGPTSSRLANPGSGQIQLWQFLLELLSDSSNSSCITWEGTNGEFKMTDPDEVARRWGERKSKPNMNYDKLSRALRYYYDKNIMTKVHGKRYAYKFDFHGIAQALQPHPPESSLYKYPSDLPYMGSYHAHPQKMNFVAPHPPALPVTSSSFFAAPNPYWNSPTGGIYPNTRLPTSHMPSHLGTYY
A digest of the protocol: (§1)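 Each value of binding signal is a hexamer's read frequency for a factor divided by the same hexamer's frequency in the tag-only sample. Barcoded, bead-captured GST fusions of human transcription factors made in yeast were pooled with that sample and incubated with 200 nmole of a random double-stranded 16-mer DNA library in Tris/NaCl/DTT/glycerol buffer at room temperature for 30 min. Washing, 0.1% formaldehyde crosslinking, proximity ligation, PCR and Illumina NextSeq500 sequencing followed.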

The next assay has as its target ELF1 (Homo sapiens, UniProt P32519 1-619). The gist of the method: as §1
Another assay concerns the target ETV5 (Homo sapiens, UniProt P41161 1-510). A digest of the protocol:
as §1

A further assay concerns the target T2, SPIC (Homo sapiens, UniProt Q8N5J4 1-248).
T2 sequence: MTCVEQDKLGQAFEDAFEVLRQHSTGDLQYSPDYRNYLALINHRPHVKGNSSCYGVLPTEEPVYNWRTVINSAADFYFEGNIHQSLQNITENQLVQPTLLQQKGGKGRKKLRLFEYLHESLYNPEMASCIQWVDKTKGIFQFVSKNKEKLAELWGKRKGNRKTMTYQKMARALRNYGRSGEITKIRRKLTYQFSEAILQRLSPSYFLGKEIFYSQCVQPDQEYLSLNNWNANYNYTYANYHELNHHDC
A digest of the protocol: as §1

A further assay has as its target ELF4 (Homo sapiens, UniProt Q99607 1-663). A digest of the protocol: as §1
The target of another assay is T3, ELF3 (Homo sapiens, UniProt P78545 1-371).
T3 sequence: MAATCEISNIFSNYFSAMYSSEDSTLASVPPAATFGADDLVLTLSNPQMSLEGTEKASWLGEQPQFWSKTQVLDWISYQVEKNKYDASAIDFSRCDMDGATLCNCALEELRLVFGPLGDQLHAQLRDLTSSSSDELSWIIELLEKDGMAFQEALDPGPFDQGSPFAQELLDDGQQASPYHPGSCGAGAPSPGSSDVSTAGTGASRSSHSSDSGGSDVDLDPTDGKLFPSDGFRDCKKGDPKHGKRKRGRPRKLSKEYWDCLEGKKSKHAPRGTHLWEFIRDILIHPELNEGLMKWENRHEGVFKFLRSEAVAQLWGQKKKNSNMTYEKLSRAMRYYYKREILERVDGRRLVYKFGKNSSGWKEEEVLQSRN
The gist of the method: as §1

The target in another assay is T4, ETV3L (Homo sapiens, UniProt Q6ZN32 1-361).
T4 sequence: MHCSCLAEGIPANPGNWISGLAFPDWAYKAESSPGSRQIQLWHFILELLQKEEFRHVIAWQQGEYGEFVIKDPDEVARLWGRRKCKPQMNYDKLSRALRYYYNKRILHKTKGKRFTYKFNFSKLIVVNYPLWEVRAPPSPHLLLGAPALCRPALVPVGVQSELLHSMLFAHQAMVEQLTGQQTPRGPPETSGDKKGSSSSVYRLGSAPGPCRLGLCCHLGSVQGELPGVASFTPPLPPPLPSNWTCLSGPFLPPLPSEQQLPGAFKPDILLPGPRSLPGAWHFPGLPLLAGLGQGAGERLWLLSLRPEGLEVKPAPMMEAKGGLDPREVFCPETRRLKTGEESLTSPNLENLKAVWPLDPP
A digest of the protocol:
as §1

The target of a further assay is T5, ETV7 (Homo sapiens, UniProt Q9Y603 1-341).
T5 sequence: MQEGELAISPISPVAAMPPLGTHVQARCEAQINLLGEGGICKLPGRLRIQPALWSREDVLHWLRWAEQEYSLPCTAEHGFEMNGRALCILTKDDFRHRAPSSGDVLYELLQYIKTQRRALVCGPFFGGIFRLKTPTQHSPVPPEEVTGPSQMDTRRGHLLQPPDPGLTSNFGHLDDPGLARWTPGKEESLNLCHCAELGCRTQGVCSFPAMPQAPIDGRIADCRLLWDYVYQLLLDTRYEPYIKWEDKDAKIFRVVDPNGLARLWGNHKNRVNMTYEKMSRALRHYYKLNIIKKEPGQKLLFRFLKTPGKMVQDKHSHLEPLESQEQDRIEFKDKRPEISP
A digest of the protocol:
as §1

A further assay concerns the target ETV6 (Homo sapiens, UniProt P41212 1-452). The gist of the method:
as §1

In the next assay the target is T6, ELK1 (Homo sapiens, UniProt P19419 1-428).
T6 sequence: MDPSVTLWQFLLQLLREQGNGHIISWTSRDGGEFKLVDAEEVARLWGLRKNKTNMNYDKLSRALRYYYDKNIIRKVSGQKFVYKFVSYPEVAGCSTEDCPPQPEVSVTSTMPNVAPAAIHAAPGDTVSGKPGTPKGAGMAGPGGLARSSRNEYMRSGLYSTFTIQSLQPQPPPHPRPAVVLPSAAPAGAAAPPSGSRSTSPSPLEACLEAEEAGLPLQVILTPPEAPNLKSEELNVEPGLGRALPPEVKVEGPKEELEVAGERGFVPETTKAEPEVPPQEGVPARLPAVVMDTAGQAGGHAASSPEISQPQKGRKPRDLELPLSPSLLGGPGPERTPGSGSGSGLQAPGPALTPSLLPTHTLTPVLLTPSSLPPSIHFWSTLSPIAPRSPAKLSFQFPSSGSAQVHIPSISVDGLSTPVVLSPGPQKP
A digest of the protocol:
as §1

In another assay the target is T7, GABPA (Homo sapiens, UniProt Q06546 1-454).
T7 sequence: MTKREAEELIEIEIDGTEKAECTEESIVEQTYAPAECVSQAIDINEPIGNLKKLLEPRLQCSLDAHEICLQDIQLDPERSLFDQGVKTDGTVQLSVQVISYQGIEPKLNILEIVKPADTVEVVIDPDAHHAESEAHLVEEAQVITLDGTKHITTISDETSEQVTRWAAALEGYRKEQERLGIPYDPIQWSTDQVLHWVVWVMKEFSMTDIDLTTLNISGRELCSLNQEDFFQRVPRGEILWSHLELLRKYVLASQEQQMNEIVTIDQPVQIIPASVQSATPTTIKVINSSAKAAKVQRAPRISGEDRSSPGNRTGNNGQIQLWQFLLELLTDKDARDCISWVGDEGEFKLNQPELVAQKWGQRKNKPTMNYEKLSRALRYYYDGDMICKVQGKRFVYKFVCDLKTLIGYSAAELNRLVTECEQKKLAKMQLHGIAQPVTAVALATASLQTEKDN
The gist of the method:
as §1

The next assay concerns the target T8, EHF (Homo sapiens, UniProt Q9NZC4 1-300).
T8 sequence: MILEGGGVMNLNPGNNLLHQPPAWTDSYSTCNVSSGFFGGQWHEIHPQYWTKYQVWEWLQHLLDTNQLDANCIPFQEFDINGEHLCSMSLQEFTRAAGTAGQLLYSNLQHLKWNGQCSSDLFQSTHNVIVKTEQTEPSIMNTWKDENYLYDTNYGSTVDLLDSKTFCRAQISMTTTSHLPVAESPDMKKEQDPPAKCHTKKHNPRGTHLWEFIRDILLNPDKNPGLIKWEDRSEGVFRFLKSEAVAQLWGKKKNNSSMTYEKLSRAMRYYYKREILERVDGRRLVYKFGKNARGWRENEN
The gist of the method:
as §1

In the next assay the target is SPI1 (Homo sapiens, UniProt P17947 1-270). A digest of the protocol: as §1
A further assay addresses T9, ELK4 (Homo sapiens, UniProt P28324-2 1-405).
T9 sequence: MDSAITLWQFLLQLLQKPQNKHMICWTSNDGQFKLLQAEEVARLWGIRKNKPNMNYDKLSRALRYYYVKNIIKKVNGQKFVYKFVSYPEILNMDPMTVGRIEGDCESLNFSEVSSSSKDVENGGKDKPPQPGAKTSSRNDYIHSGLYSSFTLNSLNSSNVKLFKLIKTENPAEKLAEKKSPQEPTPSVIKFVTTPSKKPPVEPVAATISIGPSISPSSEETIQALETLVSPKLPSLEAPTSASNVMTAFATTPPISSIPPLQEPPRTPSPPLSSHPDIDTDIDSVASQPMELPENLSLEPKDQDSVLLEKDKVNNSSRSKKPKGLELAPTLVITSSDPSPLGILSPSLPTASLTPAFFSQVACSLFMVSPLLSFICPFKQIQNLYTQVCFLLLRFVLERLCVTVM
The gist of the method: as §1

The target of the next assay is ETV1 (Homo sapiens, UniProt P50549 1-477). A digest of the protocol:
as §1

The next assay concerns the target T10, ERF (Homo sapiens, UniProt P50548 1-548).
T10 sequence: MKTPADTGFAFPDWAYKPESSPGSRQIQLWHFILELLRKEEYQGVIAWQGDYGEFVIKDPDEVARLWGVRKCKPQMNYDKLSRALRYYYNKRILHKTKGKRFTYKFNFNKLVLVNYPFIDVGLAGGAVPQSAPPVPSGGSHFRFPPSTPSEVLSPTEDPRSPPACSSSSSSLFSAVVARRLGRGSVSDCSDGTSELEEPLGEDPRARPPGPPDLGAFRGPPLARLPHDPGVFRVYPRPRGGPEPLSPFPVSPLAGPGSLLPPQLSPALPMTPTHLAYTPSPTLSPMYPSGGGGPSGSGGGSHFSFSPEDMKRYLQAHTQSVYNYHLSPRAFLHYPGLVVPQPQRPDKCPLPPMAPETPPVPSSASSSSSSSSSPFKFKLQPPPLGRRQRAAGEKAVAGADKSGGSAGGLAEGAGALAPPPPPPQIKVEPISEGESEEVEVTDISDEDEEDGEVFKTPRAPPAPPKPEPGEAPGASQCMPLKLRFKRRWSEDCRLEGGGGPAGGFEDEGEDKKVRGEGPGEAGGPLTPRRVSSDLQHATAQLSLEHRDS
The gist of the method:
as §1

In another assay the target is T11, ETS2 (Homo sapiens, UniProt P15036 1-469).
T11 sequence: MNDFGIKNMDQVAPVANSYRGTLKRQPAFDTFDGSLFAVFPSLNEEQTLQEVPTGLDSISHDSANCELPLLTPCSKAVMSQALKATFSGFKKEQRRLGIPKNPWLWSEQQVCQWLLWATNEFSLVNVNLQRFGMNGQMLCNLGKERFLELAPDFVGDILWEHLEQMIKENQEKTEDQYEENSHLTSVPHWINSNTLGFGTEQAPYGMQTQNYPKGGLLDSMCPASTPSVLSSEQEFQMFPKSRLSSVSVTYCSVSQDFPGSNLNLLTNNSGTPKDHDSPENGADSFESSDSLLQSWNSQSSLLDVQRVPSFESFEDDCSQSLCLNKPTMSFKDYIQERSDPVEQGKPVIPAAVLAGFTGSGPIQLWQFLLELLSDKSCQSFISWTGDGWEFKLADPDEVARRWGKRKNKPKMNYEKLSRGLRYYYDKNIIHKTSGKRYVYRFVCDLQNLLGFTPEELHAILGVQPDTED
The gist of the method: as §1

For a further assay, the target named is T12, SPDEF (Homo sapiens, UniProt O95238 1-335).
T12 sequence: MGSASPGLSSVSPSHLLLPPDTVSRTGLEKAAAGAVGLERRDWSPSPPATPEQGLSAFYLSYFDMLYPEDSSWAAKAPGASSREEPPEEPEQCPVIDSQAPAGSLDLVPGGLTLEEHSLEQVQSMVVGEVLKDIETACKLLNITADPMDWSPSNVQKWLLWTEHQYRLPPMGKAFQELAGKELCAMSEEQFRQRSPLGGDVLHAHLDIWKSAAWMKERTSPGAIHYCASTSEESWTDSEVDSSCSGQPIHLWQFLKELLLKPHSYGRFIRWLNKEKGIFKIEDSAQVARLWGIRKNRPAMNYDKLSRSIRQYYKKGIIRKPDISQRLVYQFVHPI
A digest of the protocol:
as §1

Sequence of ETV5 (P41161 whole entry): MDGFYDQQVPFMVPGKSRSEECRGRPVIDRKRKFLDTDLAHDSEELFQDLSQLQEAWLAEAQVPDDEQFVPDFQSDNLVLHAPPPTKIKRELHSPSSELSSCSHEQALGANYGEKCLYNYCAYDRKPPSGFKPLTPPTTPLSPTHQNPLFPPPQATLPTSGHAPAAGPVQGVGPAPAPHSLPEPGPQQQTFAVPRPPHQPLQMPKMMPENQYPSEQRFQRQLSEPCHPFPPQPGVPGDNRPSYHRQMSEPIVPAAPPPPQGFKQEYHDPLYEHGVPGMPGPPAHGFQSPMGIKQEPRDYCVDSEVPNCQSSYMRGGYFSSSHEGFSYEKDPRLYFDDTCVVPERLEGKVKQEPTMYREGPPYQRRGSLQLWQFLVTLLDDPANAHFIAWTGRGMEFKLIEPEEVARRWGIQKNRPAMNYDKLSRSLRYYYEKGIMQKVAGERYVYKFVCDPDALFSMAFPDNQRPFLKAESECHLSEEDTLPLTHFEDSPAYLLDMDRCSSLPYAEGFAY
Sequence of ETV6 (P41212 whole entry): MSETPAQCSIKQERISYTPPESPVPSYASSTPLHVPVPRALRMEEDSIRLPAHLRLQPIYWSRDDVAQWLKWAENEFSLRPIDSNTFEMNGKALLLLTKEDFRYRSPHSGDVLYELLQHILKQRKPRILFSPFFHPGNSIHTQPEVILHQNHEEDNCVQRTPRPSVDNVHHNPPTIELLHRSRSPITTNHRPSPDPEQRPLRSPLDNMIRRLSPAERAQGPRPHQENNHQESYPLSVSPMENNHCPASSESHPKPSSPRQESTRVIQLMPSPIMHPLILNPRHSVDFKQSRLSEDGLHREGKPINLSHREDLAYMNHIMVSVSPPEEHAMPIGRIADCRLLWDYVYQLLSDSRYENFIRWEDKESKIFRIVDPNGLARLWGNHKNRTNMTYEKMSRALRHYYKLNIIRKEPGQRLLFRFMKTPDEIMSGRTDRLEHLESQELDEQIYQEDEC
Sequence of ELF4 (Q99607 whole entry): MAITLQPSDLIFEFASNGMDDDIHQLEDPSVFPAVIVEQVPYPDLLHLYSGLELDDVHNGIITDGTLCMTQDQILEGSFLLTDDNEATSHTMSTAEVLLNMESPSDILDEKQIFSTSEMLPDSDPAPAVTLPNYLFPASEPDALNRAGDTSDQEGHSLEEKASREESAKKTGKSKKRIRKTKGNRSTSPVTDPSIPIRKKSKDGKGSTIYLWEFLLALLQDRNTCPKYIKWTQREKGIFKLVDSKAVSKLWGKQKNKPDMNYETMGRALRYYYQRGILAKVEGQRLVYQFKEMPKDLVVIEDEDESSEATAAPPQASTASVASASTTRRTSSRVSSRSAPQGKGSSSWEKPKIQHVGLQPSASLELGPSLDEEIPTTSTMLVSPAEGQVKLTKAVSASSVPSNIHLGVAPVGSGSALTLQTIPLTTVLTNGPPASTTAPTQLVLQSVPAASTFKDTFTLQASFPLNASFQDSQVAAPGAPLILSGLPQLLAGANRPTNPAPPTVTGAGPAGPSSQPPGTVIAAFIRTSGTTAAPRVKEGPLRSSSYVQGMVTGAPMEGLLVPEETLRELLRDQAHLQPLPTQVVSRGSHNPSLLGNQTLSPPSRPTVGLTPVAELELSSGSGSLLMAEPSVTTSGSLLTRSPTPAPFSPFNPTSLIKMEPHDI
Sequence of ELF1 (P32519 whole entry): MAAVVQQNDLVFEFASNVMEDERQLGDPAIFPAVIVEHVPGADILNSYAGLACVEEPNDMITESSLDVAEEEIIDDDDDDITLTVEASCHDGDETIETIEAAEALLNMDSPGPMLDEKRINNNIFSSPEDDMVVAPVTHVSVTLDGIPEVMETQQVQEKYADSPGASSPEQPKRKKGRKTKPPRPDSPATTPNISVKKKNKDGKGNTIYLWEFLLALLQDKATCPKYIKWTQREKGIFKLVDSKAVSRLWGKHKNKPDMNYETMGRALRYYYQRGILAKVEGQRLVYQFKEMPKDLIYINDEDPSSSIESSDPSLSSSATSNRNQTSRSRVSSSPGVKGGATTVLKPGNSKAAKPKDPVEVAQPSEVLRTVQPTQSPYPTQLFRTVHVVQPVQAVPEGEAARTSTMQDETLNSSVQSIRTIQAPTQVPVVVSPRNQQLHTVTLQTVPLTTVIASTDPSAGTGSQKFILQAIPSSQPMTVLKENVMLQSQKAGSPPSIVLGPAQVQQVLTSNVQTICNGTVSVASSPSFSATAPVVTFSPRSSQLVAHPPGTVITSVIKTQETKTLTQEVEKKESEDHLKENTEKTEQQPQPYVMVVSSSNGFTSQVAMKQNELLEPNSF
Sequence of ETV1 (P50549 whole entry): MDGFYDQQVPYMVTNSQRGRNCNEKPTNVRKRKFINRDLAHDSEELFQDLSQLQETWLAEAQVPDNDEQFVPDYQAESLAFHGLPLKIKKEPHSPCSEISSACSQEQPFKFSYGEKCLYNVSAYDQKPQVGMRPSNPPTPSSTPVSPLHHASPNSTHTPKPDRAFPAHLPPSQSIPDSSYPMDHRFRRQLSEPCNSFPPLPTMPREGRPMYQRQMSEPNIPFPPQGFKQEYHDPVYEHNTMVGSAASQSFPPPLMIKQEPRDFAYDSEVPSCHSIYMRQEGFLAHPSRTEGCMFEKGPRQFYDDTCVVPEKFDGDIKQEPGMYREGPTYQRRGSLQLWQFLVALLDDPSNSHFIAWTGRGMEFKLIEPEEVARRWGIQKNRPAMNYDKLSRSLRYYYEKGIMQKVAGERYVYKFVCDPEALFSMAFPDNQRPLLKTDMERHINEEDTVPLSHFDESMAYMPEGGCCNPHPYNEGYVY

With ACTCAG, the binding signal with ERG was 1.06 fold enrichment (6-mer frequency, TF over GST control); with ELF1 it was 1.07 fold enrichment (6-mer frequency, TF over GST control); with ETV5, 1.03 fold enrichment (6-mer frequency, TF over GST control); in the assay with SPIC it was 1.11 fold enrichment (6-mer frequency, TF over GST control); in the assay with ELF4, 1.08 fold enrichment (6-mer frequency, TF over GST control); in the assay with ELF3, 1.02 fold enrichment (6-mer frequency, TF over GST control). In addition, the binding signal in the assay with ETV3L was 1.01 fold enrichment (6-mer frequency, TF over GST control); with ETV7, 1.05 fold enrichment (6-mer frequency, TF over GST control); in the assay with ETV6, 1.05 fold enrichment (6-mer frequency, TF over GST control).

Take AGCCAC: the binding signal was 1.04 fold enrichment (6-mer frequency, TF over GST control) in the assay with ELK1; 1.01 fold enrichment (6-mer frequency, TF over GST control) in the assay with GABPA; 1.05 fold enrichment (6-mer frequency, TF over GST control) with EHF; 1.03 fold enrichment (6-mer frequency, TF over GST control) with SPI1; 1.01 fold enrichment (6-mer frequency, TF over GST control) with ETV5; 1.03 fold enrichment (6-mer frequency, TF over GST control) with SPIC. The binding signal in the assay with ELK4 was 1.03 fold enrichment (6-mer frequency, TF over GST control); in the assay with ELF3, 1.06 fold enrichment (6-mer frequency, TF over GST control); with ETV1, 1.04 fold enrichment (6-mer frequency, TF over GST control); in the assay with ERF, 1.01 fold enrichment (6-mer frequency, TF over GST control); with ETS2 it was 1.05 fold enrichment (6-mer frequency, TF over GST control); with SPDEF, 1.05 fold enrichment (6-mer frequency, TF over GST control).
